From PubChem BioAssay (NCATS)
Records with an inconclusive call do not appear. Where a call stands in place of a potency, no number is given. Unmarked numbers belong to inactive results. Calls of active or inactive are those of the source. Calls follow the shape of the dose curve; as a rule, active = well fitted curve in the direction sought with a large enough effect; inconclusive = small, poorly fitted or top-dose-only effect, or another doubt; inactive = no such curve, though single readings can be large; an effect the other way counts as inactive or inconclusive.

Legend:
[1] = biological target: Rap guanine nucleotide exchange factor 3 (Homo sapiens) (UniProt O95398); test: Confirmatory qHTS for antagonist of cAMP-regulated guanine nucleotide exchange factor 3 (EPAC1) (AID 1645880); also: nearly all actives have a fitted effect of over 55% in size; also: potency is read from the fitted curve at half-maximal effect
Chain of Rap guanine nucleotide exchange factor 3 (Homo sapiens) (O95398 whole entry, looked up): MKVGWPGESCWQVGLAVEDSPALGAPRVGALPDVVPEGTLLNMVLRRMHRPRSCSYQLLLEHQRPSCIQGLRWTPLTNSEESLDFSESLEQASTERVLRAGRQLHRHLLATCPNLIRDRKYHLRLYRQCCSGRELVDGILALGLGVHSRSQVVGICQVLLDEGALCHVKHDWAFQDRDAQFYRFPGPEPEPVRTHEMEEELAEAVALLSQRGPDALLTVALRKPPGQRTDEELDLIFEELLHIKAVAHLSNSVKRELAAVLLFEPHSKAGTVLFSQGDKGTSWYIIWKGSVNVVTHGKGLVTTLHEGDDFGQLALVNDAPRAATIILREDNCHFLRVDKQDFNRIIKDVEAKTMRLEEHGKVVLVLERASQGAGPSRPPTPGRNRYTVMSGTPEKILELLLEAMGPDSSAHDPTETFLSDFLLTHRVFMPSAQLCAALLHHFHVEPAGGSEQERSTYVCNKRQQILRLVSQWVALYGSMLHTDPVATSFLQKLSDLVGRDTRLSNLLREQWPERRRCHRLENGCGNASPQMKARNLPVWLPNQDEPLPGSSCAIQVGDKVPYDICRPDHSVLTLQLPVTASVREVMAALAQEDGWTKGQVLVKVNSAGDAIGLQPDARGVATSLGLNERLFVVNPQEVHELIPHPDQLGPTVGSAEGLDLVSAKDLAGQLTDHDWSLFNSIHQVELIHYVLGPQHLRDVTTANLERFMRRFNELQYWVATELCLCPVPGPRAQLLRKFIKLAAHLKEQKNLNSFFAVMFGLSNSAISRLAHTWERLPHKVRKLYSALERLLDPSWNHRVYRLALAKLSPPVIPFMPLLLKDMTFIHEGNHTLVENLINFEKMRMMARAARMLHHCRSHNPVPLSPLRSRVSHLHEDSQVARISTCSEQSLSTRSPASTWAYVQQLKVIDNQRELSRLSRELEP
Outline: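 Nucleotide exchange uses 100 nM EPAC1, 250 nM RAP1B-BODIPY-GDP and 50 uM GDP, with compounds in a concentration-titration series. After 5 min at room temperature, fluorescence (480 nm ex/540 nm em) is read every 5 min for 30 min. Data are normalized to control ATA and DMSO.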

[2] = biological target: Rap guanine nucleotide exchange factor 3 (Homo sapiens) (UniProt O95398); test: Confirmatory qHTS for agonist of cAMP-regulated guanine nucleotide exchange factor 3 (EPAC1) (AID 1645881); also: nearly all actives have a fitted effect of over 75% in size; also: potency is read from the fitted curve at half-maximal effect;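 as to activation: EPAC1 catalysed release of BODIPY-GDP from Rap1B seen as fluorescence loss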
[3] = biological target: Rap guanine nucleotide exchange factor 4 (Homo sapiens) (UniProt Q8WZA2); test: Confirmatory qHTS for agonist of cAMP-regulated guanine nucleotide exchange factor 4 (EPAC2) (AID 1645884);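 also: nucleotide exchange releases bodipy-GDP from Rap1 and this lowers its fluorescence; nearly all actives have a fitted effect of over 65% in size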; also: potency is read from the fitted curve at half-maximal effect
Chain of Rap guanine nucleotide exchange factor 4 (Homo sapiens) (Q8WZA2 whole entry, looked up): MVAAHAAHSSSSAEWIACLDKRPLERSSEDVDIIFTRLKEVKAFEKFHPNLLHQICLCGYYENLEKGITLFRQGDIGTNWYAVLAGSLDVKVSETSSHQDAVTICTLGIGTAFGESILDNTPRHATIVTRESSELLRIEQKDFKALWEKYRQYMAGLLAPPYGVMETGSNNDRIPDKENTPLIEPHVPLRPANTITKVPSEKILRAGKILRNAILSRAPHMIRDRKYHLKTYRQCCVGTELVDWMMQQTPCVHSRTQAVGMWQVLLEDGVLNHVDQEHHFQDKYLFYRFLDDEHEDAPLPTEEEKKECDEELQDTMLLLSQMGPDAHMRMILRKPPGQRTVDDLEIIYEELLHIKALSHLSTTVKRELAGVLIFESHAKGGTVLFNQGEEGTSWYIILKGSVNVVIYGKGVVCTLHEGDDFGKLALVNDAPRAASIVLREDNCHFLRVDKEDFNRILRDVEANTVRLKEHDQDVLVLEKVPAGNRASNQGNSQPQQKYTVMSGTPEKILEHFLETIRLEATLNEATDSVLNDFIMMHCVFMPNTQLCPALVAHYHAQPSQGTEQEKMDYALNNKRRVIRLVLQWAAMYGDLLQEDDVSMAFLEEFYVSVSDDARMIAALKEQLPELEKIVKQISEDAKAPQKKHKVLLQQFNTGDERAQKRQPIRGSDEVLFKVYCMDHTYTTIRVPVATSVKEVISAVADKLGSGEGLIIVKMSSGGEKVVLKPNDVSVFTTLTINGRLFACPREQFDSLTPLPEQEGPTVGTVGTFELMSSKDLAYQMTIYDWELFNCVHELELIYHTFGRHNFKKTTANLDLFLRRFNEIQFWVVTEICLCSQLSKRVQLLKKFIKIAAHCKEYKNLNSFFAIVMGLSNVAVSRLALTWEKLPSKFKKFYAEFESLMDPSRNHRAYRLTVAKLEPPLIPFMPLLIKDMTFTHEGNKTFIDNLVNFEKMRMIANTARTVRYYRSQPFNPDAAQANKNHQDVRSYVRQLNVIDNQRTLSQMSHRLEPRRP

[4] = biological target: Rap guanine nucleotide exchange factor 4 (Homo sapiens) (UniProt Q8WZA2); test: Confirmatory qHTS for antagonist of cAMP-regulated guanine nucleotide exchange factor 4 (EPAC2) (AID 1645885); also: nearly all actives have a fitted effect of over 25% in size; also: potency is read from the fitted curve at half-maximal effect
[5] = biological target: Rap guanine nucleotide exchange factor 3 (Homo sapiens) (UniProt O95398); test: Counterscreen qHTS for antagonist of cAMP-regulated guanine nucleotide exchange factor 3 (EPAC1) (AID 1645888);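 also: fluorescence loss as bound BODIPY-GDP is released from Rap1B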
Outline: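 Measured: fluorescence of BODIPY-GDP bound to Rap1B, which falls as exchange proceeds. Conditions include 50 uM competing GDP, 5 and 30 min reads, and a later cAMP challenge for antagonist detection.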

Structure (SMILES)	Potency [1]	Potency [2]	Potency [3]	outcome [4]	Potency [5]	Potency [4]	activation [3]	activity change, negative = inhibition [5]
COc1ccccc1NC(=O)c1sc2nc(C)c(C(=O)Nc3ccc(C)cc3C)c(-c3ccco3)c2c1N	inactive	inactive	inactive	inactive [at 12.7 µM]	inactive			
Nc1ccc2c3c(cccc13)-c1ccccc1-2	inactive	100 µM (active)	100 µM (active)		inactive	inactive		
COc1ccc(NS(=O)(=O)c2ccc3[nH]c4c(c3c2)CCCCCC4)cc1	inactive	inactive	inactive	inactive [at 12.7 µM]	inactive			
COc1ccccc1C(=O)NC(=O)COC(=O)C1CC1	inactive	inactive	inactive		inactive	inactive		
COc1ccc(C(=O)NCc2ccc3c(c2)CCN3C(=O)c2ccc(C)cc2)cc1	inactive	inactive	inactive		inactive	inactive		
COC(=O)c1cc2oc(C)cc2n1Cc1c(C)cc(C)cc1C	inactive	inactive	inactive		inactive	inactive		
CC1=Nc2ccccc2/C1=C/c1sc(=S)n(-c2cccc(C(=O)O)c2)c1O	44.7 µM (active)	inactive				inactive	2.42% [at 17.1 µM, percent relative to cAMP agonist control]	11.8% [at 30.8 µM]
CC(Oc1ccc(-c2nnco2)cc1)C(=O)N1CCOCC1 (stereo not given)	inactive	inactive	inactive		inactive	inactive		
CSc1nc(N2CCOCC2)c2c3c(sc2n1)CCC3	inactive	inactive	inactive		inactive	inactive		
Cc1[nH][nH]c(=O)c1C(c1c(C)[nH][nH]c1=O)c1cn(Cc2ccccc2Cl)c2ccccc12	75.7 µM (active)	inactive	inactive		inactive	inactive		
CNC(=O)c1c(NC(=O)C2=COCCO2)sc(C)c1C	inactive	inactive	inactive		inactive	inactive		
CN1CCN(C2=C(Cl)C(=O)c3ccccc3C2=O)CC1	25.1 µM (active)	inactive				inactive	11% [at 17.1 µM, percent relative to cAMP agonist control]	17.9% [at 30.8 µM]
COc1ccc(C=NNc2ccc(S(=O)(=O)Nc3ccccc3C(=O)O)cc2[N+](=O)[O-])c(OC)c1	15.1 µM (active)	inactive	inactive		inactive	inactive		
Cc1ccc(S(=O)(=O)Nc2cccc(C(=O)NCC(c3ccco3)N3CCCCC3)c2)cc1F (stereo not given)	inactive	inactive	inactive		inactive	inactive		
CCC(=O)C1=C(c2cccc([N+](=O)[O-])c2)N(C(=O)CC)n2c(nnc2-c2ccccc2)S1	inactive	inactive	inactive		inactive	inactive		
COc1ccccc1C(CC(=O)N1CCCC1)c1ccc2c(c1)OCO2 (stereo not given)	inactive	inactive				inactive	2.08% [at 17.1 µM, percent relative to cAMP agonist control]	-9.86% [at 30.8 µM]
Cc1ccc(NC(=O)C2CCCN2S(=O)(=O)c2cccc3nsnc23)c(Br)c1 (stereo not given)	inactive	inactive	inactive	inactive [at 12.7 µM]	inactive			
CC(=O)Nc1ccc(NS(=O)(=O)c2cn(C)c(=O)n(C)c2=O)cc1	inactive	inactive				inactive	8.18% [at 17.1 µM, percent relative to cAMP agonist control]	9.16% [at 30.8 µM]
CNc1nc(-c2ccc(OC)cc2)c(-c2ccc(OC)cc2)s1	inactive	inactive	inactive		inactive	23.9 µM (active)		
c1ccc(N2[C@@H]3c4ccccc4C[C@H]2c2ccccc23)cc1	inactive	inactive				inactive	8.36% [at 17.1 µM, percent relative to cAMP agonist control]	-11.2% [at 30.8 µM]
COc1ccc([N+](=O)[O-])cc1NC(=S)Nc1ccccc1	inactive	inactive	inactive		inactive	inactive		
CC1Cc2cc(/C=C3/SC(=S)NC3=O)ccc2O1 (stereo not given)	30.1 µM (active)	inactive	inactive		inactive	inactive		
Cc1cc(Nc2ccccc2)n(-c2nc3ccccc3[nH]2)n1	inactive	inactive				inactive	5.09% [at 17.1 µM, percent relative to cAMP agonist control]	-0.198% [at 30.8 µM]
Cc1ccc(C(NC(=O)C(C)C)c2cc([N+](=O)[O-])c3cccnc3c2O)cc1 (stereo not given)	35.5 µM (active)	inactive				inactive	0.958% [at 17.1 µM, percent relative to cAMP agonist control]	-17.2% [at 30.8 µM]

Structure (SMILES)	Potency [1]	Potency [2]	Potency [3]	outcome [4]	Potency [5]	Potency [4]	activation [3]	activity change, negative = inhibition [5]
Cc1cc(C)c(-c2c(N)cc(Br)cc2Br)c(N)c1	inactive	inactive	inactive		inactive	inactive		
Cc1nn(-c2ccccc2)c(N2CCCC2)c1/C=C1\N=C(c2ccc(OC(C)C)cc2)OC1=O	inactive	inactive	inactive		inactive	inactive		
COc1ccc(C(=O)NCC2(c3ccccc3)CCCC2)c(OC)c1	inactive	inactive				inactive	-2.19% [at 17.1 µM, percent relative to cAMP agonist control]	-13.7% [at 30.8 µM]
COc1ccc(/C=N/Nc2ccc(C(=O)O)cc2)cc1Br	inactive	inactive	inactive		inactive	inactive		
COc1ccc(OC)c(N=Cc2c(O)c3ccccc3oc2=O)c1	inactive	112 µM (active)	89.1 µM (active)		inactive	inactive		
Cc1ccc([C@H]2C(C(=O)O)=CC[C@@H](c3ccc(Cl)c(Cl)c3)N2S(=O)(=O)c2ccc(C)cc2)cc1	56.2 µM (active)	inactive				inactive	12.8% [at 17.1 µM, percent relative to cAMP agonist control]	-5.89% [at 30.8 µM]
Cc1ccc(C2=N/C(=C\c3c(C)nn(-c4ccccc4)c3N3CCCC3)C(=O)O2)cc1	inactive	inactive	inactive		inactive	15.1 µM (active)		
CC(=O)Nc1ccc(S(=O)(=O)NCCC(=O)Nc2cc(C)ccn2)cc1	inactive	inactive	inactive		inactive	inactive		
CC(C)N1CCc2c(sc(NC(=O)c3ccc(S(=O)(=O)N4CCCCC4C)cc3)c2C(N)=O)C1 (stereo not given)	89.1 µM (active)	inactive				inactive	4.64% [at 17.1 µM, percent relative to cAMP agonist control]	3.44% [at 30.8 µM]
Cc1cccc(NCC(=O)N/N=C\c2ccc[nH]2)c1	inactive	inactive	inactive		inactive	inactive		
Cc1ccc(NC(=O)c2c(NC(=O)C(F)(F)F)sc3c2CCCCC3)cc1	84.9 µM (active)	inactive	inactive		inactive	inactive		
CCNC(=O)C1(C)CCN(C(=O)c2ccc(C(=O)OC)cc2)C1 (stereo not given)	inactive	inactive	inactive		inactive	inactive		
CNc1c(-n2cc(C(=O)OC)c(C(=O)OC)c2C(=O)OC)c(=O)n(C)c(=O)n1C	inactive	inactive	inactive		inactive	inactive		
CC(OC(=O)Cc1c[nH]c2ccccc12)C(=O)Nc1ccccc1F (stereo not given)	inactive	inactive	inactive		inactive	inactive		
O=S1(=O)CCO[C@H]2Cc3ccccc3[C@H]2N1Cc1ccc(Cl)cc1	inactive	inactive				inactive	-2.47% [at 17.1 µM, percent relative to cAMP agonist control]	-21.2% [at 30.8 µM]
CC(=O)C[C@H]1SC[C@@H](C(C)C)N1S(=O)(=O)c1ccc(C)cc1	inactive	inactive	inactive		inactive	inactive		
CC1=NN(c2nc(-c3ccc(Cl)cc3)cs2)C(=O)C1	25.1 µM (active)	inactive				inactive	4.56% [at 17.1 µM, percent relative to cAMP agonist control]	-0.482% [at 30.8 µM]
CCOc1cc(/C=C2\SC(=S)N(NS(=O)(=O)c3ccccc3)C2=O)ccc1O	33.8 µM (active)	inactive	inactive		inactive	42.6 µM (active)		
COc1ccc(N(Cc2cccs2)C(=O)c2ccco2)cc1	inactive	inactive	inactive	inactive [at 12.7 µM]	inactive			
CN(C)c1nc(Oc2ccc(=O)[nH]n2)nc(N2CCOCC2)n1	inactive	inactive	inactive		inactive	inactive		
COc1ccc(-c2nc3n(c(=O)c2C#N)CCS3)cc1	inactive	inactive				inactive	4.85% [at 17.1 µM, percent relative to cAMP agonist control]	-1.96% [at 30.8 µM]
CN(C(=O)c1cc(-c2ccccc2)on1)C1CCCCC1	inactive	inactive				inactive	6.82% [at 17.1 µM, percent relative to cAMP agonist control]	29.1% [at 30.8 µM]
CN(C)CC/C=C1/c2ccccc2Sc2c(O)cc(Cl)cc21	inactive	inactive	inactive		inactive	inactive		
CCOc1ccc(CCNc2ncnc3onc(-c4ccc(Cl)cc4)c23)cc1OCC	inactive	inactive	inactive		inactive	inactive		
